Drawing on PubChem BioAssay, this text covers composite z-score and z-score for six molecules.

Calls of active or inactive are those of the source.

Assay [1] concerns Plasmodium falciparum Sir2 (PF13_0152, Sir2A). Description: pfSir2 binders on small-molecule microarrays, primary screen, biochemical, small-molecule microarray, 635 nm fluorescence (AID 1098).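 Note: score merges spot fluorescence intensity with its signal-to-noise ratio.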 The conditions noted are these: small-molecule microarray binding, fluorescence 635 nm; higher = more signal.
Assay [2] can be described thus: small-molecule microarray binders of probe aDKK1, primary screen, biochemical, biotinylated probe, 635/667 nm fluorescence (AID 1099).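 Note: score merges 667nm spot fluorescence with signal to noise across triplicate slides.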 The conditions noted are these: higher = more signal.
Assay [3] is described as follows: small-molecule microarray binders of probe aCHRDL2, primary screen, biochemical, biotinylated probe, 635/667 nm fluorescence (AID 1100). The note with it: higher = more signal.
Assay [4] in a line: splicing luciferase reporter signal modulators, primary screen, spliceosome inhibition project, cell-based, HEK293, splice +/- reporter (AID 1101).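 Note: HEK293 cells carrying a splicing-competent luciferase reporter gene; test concentration not given here.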 The conditions noted are these: luminescence, 24 h, higher = more signal, called active from +8 up or from −8 down. In general terms: Reporter assays use an easily measured gene product as a stand-in for the process of interest.
In assay [5] the target is Fibroblast growth factor 10 (Homo sapiens) (UniProt O15520). Kind of assay: FGF10 binders on small-molecule microarrays, primary screen, biochemical, small-molecule microarray, 635 nm fluorescence (AID 1102). The conditions noted are these: FGF10 binding, fluorescence 635 nm, higher = more signal.
The subject of assay [6] is glycogen synthase kinase-3 (GSK3A per assay name; protocol says GSK3B). Description: GSK3 binders on small-molecule microarrays, primary screen, biochemical, small-molecule microarray, 635 nm fluorescence, GSK3A (AID 1103). Note: the record names both GSK3A and GSK3B. The note with it: small-molecule microarray binding, fluorescence 635 nm; higher = more signal.
The target of assay [7] is Epidermal growth factor receptor (Homo sapiens) (UniProt P00533). Kind of assay: EGFR binders on small-molecule microarrays, primary screen, biochemical, small-molecule microarray, 635 nm fluorescence (AID 1104).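 Note: score merges 667 nm emission intensity with spot signal to noise over triplicate slides.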 The note with it: EGFR binding, higher = more signal.
The target of assay [8] is Follistatin-related protein 3 (Homo sapiens) (UniProt O95633). Description: FSTL3 binders on small-molecule microarrays, primary screen, biochemical, small-molecule microarray, 635 nm fluorescence (AID 1105).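 Note: score merges emission near 667 nm and signal to noise per printed spot across three slides.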 The note with it: FSTL3 binding, higher = more signal.
The target of assay [9] is Dickkopf-related protein 1 (Homo sapiens) (UniProt O94907). Description: DKK1 binders on small-molecule microarrays, primary screen, biochemical, small-molecule microarray, 635 nm fluorescence scan (AID 1106).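 Note: score merges emission near 667 nm with signal to noise over three replicate slides.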 The note with it: DKK1 binding, higher = more signal.
Assay [10] has as its system Inhibin beta A chain (activin A). Kind of assay: INHBA (activin A) binders on microarrays, primary screen, biochemical, small-molecule microarray, 635 nm fluorescence scan (AID 1107).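 Note: mouse activin A protein probed at 4.33 µg/mL on printed slides; score merges bound-protein fluorescence near 667 nm with spot signal-to-noise.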 The note with it: small-molecule microarray binding, higher = more signal.
In assay [11] the test system is Human papillomavirus type 1a protein E7 (residues 44-93). Description: HPV1a E7 fragment binders on microarrays, primary screen, biochemical, small-molecule microarray, residues 44-93, 635 nm fluorescence (AID 1108).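 Note: E7 fragment applied at 1 µg/mL in TBST for 1 h at 4 C; score combines spot fluorescence with its signal to noise ratio.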 The note with it: small-molecule microarray binding, fluorescence 635 nm; higher = more signal.
Assay [12] can be described thus: modulators of HCV replicon luciferase signal, primary screen, HCV replication inhibitor project, Huh7 cells, luciferase reporter (AID 1109).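 Note: huh7 hepatoma cells harbouring a luciferase neomycin HCV replicon reporter; luciferase luminescence as measure of HCV replicon replication; test concentration not given here.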 The conditions noted are these: 48 h, higher = more signal. (In antiviral work, replicon cells carry a viral genome segment that copies itself.)
The target in assay [13] is Left-right determination factor 2 (Homo sapiens) (UniProt O00292). Description: LEFTY2 binders on small-molecule microarrays, primary screen, biochemical, small-molecule microarray, 635 nm fluorescence scan (AID 1110). The conditions noted are these: LEFTY2 binding, higher = more signal.
For assay [14], the target named is Calmodulin-1 (Homo sapiens) (UniProt P0DP23). Kind of assay: CALM1 binders on microarrays, EGTA buffer, profiling panel, biochemical, small-molecule microarray, Cy5-labelled CALM1 (AID 1111).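 Note: labelled calmodulin applied in Tris saline Tween buffer holding calcium plus EGTA and DTT.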 The conditions noted are these: Cy5-CALM1 binding fluorescence, higher = more signal.
For assay [15] the target is unchanged. Kind of assay: calcium-bound CALM1 binders on microarrays, profiling panel, artefact control for SMM control-protein annotation, biochemical, small-molecule microarray, Cy5-labelled CALM1, plus calcium (AID 1112).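 Note: score merges spot fluorescence with signal to noise from triplicate slides.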 The note with it: Cy5-CALM1 binding fluorescence, higher = more signal.
A short description of assay [16]: small-molecule microarray binders of probe aWnt5a, primary screen, biochemical, biotinylated probe, 635/667 nm fluorescence (AID 1113).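 Note: score merges 667 nm fluorescence intensity with signal-to-noise per printed feature.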 The note with it: higher = more signal.
Assay [17] is described as follows: small-molecule microarray binders of probe aShh, primary screen, biochemical, biotinylated probe, 635/667 nm fluorescence (AID 1114).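 Note: probe is biotin-labelled aShh protein from a stem cell growth factor screen; measures binding of labelled protein to compounds printed on the slide; score merges feature fluorescence at 667 nm with signal-to-noise.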 The conditions noted are these: higher = more signal.
A short description of assay [18]: small-molecule microarray binders of probe aNog, primary screen, biochemical, biotinylated probe, 635/667 nm fluorescence (AID 1115).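 Note: probe is biotinylated aNog protein used at 0.15 µg/mL for 1 h at 4 C; z-score combines 667 nm fluorescence of each spot with its signal to noise.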 The conditions noted are these: higher = more signal.
Assay [19] deals with Torsin-1A-interacting protein 1 (Homo sapiens) (UniProt Q5JTV8). Description: LAP1 binders from COS7 cell lysate, primary screen, small-molecule microarray, 635/667 nm fluorescence (AID 1116). The note with it: COS7-hLAP1 lysate binding, 635 nm fluorescence, higher = more signal.
In assay [20] the target is Alpha-bungarotoxin (Bungarus multicinctus) (UniProt P60615). Kind of assay: alpha-bungarotoxin binders on microarray, profiling panel, artefact control for SMM control protein annotation, biochemical, small-molecule microarray, Alexa647 label, 635/667 nm fluorescence (AID 1117). The conditions noted are these: alpha-BTX-A647 binding fluorescence, higher = more signal.
Chain of Alpha-bungarotoxin (Bungarus multicinctus) (P60615 whole entry, looked up): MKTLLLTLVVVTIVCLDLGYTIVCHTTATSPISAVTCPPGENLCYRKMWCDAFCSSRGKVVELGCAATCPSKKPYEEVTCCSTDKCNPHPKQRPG

Chain of Follistatin-related protein 3 (Homo sapiens) (O95633 whole entry, looked up): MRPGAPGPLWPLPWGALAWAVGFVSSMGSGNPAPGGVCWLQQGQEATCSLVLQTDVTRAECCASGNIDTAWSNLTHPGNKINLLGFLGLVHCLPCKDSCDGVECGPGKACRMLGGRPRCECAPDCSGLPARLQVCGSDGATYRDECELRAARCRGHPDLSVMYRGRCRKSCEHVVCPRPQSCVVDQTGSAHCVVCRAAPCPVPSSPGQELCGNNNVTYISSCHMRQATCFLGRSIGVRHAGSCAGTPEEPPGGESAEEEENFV
Chain of Dickkopf-related protein 1 (Homo sapiens) (O94907 whole entry, looked up): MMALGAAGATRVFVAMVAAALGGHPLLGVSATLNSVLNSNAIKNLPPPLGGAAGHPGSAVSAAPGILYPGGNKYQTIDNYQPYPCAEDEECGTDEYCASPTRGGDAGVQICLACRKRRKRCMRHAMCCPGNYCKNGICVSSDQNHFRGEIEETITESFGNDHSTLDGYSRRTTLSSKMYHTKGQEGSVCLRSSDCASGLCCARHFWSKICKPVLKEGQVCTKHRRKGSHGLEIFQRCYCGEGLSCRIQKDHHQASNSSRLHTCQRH
Chain of Left-right determination factor 2 (Homo sapiens) (O00292 whole entry, looked up): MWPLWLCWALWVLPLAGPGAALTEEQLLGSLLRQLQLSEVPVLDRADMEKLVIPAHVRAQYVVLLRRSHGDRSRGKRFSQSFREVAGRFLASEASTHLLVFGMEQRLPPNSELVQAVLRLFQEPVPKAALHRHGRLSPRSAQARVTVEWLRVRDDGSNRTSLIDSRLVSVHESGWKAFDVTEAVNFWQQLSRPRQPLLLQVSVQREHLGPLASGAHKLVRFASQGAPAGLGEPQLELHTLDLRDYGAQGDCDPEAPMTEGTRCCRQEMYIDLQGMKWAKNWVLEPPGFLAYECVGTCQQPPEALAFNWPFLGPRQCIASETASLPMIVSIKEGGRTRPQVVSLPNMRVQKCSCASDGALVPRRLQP
Chain of Epidermal growth factor receptor (Homo sapiens) (P00533 whole entry, looked up): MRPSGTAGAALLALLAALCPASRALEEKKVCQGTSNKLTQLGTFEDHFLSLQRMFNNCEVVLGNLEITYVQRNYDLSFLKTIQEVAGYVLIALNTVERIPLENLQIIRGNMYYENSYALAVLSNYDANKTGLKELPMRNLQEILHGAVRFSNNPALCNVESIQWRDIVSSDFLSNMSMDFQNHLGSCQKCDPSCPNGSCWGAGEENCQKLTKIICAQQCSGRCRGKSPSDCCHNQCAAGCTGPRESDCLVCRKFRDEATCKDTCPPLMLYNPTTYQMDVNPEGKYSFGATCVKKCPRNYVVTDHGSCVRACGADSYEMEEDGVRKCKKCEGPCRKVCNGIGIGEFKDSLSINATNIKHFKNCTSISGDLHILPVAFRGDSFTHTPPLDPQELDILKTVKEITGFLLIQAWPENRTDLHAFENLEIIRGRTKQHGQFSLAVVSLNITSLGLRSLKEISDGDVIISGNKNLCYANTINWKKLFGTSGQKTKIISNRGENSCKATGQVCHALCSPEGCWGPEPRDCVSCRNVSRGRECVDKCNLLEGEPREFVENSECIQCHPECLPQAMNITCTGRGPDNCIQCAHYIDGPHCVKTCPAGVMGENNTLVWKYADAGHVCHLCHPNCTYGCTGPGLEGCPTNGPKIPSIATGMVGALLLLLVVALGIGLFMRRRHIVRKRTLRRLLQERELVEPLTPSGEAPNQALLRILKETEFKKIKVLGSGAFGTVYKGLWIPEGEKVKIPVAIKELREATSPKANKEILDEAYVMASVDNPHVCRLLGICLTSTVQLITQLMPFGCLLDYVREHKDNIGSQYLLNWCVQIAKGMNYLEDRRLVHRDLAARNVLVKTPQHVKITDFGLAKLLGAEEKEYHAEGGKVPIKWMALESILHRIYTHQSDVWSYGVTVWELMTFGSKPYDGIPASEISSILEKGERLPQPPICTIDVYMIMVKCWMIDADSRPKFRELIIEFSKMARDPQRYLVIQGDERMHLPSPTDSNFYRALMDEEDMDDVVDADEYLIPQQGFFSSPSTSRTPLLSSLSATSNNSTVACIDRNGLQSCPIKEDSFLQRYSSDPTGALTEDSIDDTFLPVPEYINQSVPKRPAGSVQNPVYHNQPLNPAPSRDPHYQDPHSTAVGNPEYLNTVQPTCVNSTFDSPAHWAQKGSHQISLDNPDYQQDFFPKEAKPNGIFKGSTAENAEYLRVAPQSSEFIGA
Chain of Torsin-1A-interacting protein 1 (Homo sapiens) (Q5JTV8 whole entry, looked up): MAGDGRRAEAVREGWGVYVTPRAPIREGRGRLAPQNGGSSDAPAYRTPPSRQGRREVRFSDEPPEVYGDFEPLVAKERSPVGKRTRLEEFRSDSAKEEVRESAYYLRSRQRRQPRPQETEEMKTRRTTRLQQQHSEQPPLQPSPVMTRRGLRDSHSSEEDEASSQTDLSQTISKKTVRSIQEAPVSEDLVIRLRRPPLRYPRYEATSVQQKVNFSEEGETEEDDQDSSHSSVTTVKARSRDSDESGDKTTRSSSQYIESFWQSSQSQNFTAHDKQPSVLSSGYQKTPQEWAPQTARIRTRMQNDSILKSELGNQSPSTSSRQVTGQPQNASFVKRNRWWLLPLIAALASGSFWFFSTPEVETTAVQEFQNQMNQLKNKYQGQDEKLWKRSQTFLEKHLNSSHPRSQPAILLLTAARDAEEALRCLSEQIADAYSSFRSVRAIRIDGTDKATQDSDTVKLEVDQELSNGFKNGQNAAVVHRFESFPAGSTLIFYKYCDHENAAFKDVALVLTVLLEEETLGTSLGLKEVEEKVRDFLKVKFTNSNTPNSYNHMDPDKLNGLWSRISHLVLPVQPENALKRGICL
Chain of Fibroblast growth factor 10 (Homo sapiens) (O15520 whole entry, looked up): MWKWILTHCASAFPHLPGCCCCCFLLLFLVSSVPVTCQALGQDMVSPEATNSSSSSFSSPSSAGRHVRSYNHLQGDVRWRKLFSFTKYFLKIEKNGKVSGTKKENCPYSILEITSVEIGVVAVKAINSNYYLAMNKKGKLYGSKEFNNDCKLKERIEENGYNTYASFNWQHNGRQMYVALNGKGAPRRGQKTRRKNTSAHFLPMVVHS

`C=C(/C(=C/C[C@@H](OC(C)=O)c1cccc(OCCO)c1)c1cnc2ccccc2c1)C(C)C`: the composite z-score in assay [1] is 0.85; in assay [2] it was -0.268; in assay [3], 0.0363; in assay [5], 0.706; in assay [6], 0.612; in assay [7], 0.324. Further, the composite z-score in assay [8] was 1.37; in assay [9] it was 0.625; in assay [10] it was 1.56; in [11] it was 0.858; in assay [13], 0.54; in [14], -0.24. For the same molecule, the composite z-score is -0.51 in assay [15]; -0.0045 in assay [16]; -0.0709 in [17]; -0.326 in assay [18]; 1.02 in assay [19]; 1.3 in assay [20]. Besides, the values for the z-score in assay [4] and in assay [12] were -0.664 (inactive) and -1.96, respectively.

Turning to `COC(=O)C(CC#Cc1ccc2c(c1)[C@]1(C(=O)N2)[C@H](c2ccc(OCCO)cc2)N2[C@H](c3ccccc3)[C@H](c3ccccc3)OC(=O)[C@H]2[C@@H]1C(=O)N1CCCCCCC1)C(=O)OC`, the composite z-score in assay [1] worked out at 1.8; in assay [2], 2.65; in assay [3], 1.3; in [5], 1.18; in [6] it was 1.37; in [7], 1.64. Besides, the composite z-score in assay [8] was 1.63; in assay [9] it was 2.14; in assay [10] it was 1.64; in assay [11] it was 1.32; in assay [13] it was 1.62; in [14], 2.73. Moreover, the composite z-score in assay [15] came to 1.29; in assay [16] it was 1.25; in [17] it was 2.81; in assay [18] it was 2.33; in assay [19] it was 4.91; in [20], 2.62. Further, the z-score is 0.191 (inactive) in assay [4] and -0.851 in assay [12].

As for `CCCCC(O)C1C=CC2C(=O)N(c3ccccc3)C(=O)C2N1Nc1ccccc1` (stereo not given), the composite z-score in assay [1] was 0.664; in [2] it was 0.696; in assay [3] it was 0.91; in assay [5], 0.564; in assay [6], -0.501; in [7], -0.633. The composite z-score in [8] is -0.293; in [9] it was -0.699; in [10], 1.16; in [11] it was 1.24; in [13] it was -0.484; in assay [14], 1.14. Besides, the composite z-score came to 1.06 in [15]; 0.0153 in assay [16]; 0.232 in assay [17]; 0.331 in [18]; 0.721 in assay [19]; 1.45 in [20]. Moreover, the z-score in assay [4] is 0.759 (inactive); in assay [12], -0.375.

As to `N#Cc1ccc(-c2cccc(=O)o2)cc1`, the composite z-score in assay [1] was 0.306; in assay [2] it was -0.269; in assay [3], -0.0642; in assay [5], 0.219; in [6], 0.441; in [7] it was 0.506. The composite z-score in assay [8] is 0.345; in [9], 0.0771; in assay [10], 0.254; in [11], 0.561; in assay [13], 0.0266; in assay [14] it was -0.179. Moreover, the composite z-score in assay [15] was -0.564; in assay [16] it was -0.0383; in assay [17] it was -0.349; in assay [18], 0.119; in assay [19] it was -0.102; in assay [20], 0.26. Besides, the z-score was 0.862 (inactive) in assay [4] and -0.0585 in [12].

In the case of `COCCOC(=O)N1C(=O)[C@@]2(c3ccccc31)[C@H](C(=O)N1CCN(c3ncccn3)CC1)[C@H]1C(=O)O[C@H](c3ccccc3)[C@H](c3ccccc3)N1[C@@H]2c1ccccc1OCCO`, the composite z-score is 1.33 in assay [1]; -0.0994 in assay [2]; -0.41 in [3]; 1.17 in assay [5]; 1.31 in [6]; 0.575 in assay [7]. The composite z-score came out at 1.15 in assay [8]; 0.778 in [9]; 0.888 in assay [10]; 1.35 in assay [11]; 0.687 in assay [13]; 0.902 in [14]. The composite z-score in [15] is 0.369; in [16], -0.0462; in assay [17], 0.704; in assay [18], 0.26; in [19] it was 0.405; in assay [20], 0.749. The z-score is -1.05 (inactive) in assay [4] and -1.79 in assay [12].

Regarding `COC(=O)C1(Cc2ccccc2)C=C2C(=C(C)C(=O)C2C)CN1` (stereo not given), the composite z-score was 1.66 in [1]; 1.21 in assay [2]; 1.22 in [3]; 0.231 in assay [5]; -0.333 in [6]; -0.362 in assay [7]. In addition, the composite z-score was 0.513 in assay [8]; -0.424 in [9]; 1.43 in [10]; -0.706 in assay [11]; -0.479 in [13]; 1.92 in assay [14]. Besides, the composite z-score in [15] was 0.536; in assay [16], -0.0644; in assay [17], -0.0035; in assay [18], 1.68; in assay [19] it was 1.8; in assay [20], 0.242. The z-score in assay [4] is 1.44 (inactive); in [12] it was 0.0597.
